GPR151 ag: activates the human receptor GPR151; PathHunter beta-arrestin GPR151 cells, luminescence; activation, % at 11.2 µM; 650,000 compounds, 1% hits; AID 1508602; in the data active means activation above about 4.9%
FBW7 activator: human FBW7 E3 ligase activation, primary screen | normalized activity (activation), % at 26.1 µM | AID 1259310 | 650,000 compounds, 0.13% hits | AlphaScreen FBW7–phospho-cyclin E peptide binding, activator screen; in the data active means normalized activity above about 1.9%;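 further: purified mutant Fbw7 with reduced substrate affinity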
MITF inh: human MITF inhibition, primary screen | inhibition, % at 2.6 µM | AlphaScreen MITF homodimerization, bead proximity signal | O75030 | 650,000 compounds, 0.91% hits; in the data active means inhibition above about 50%
Target sequence (O75030 whole entry, looked up): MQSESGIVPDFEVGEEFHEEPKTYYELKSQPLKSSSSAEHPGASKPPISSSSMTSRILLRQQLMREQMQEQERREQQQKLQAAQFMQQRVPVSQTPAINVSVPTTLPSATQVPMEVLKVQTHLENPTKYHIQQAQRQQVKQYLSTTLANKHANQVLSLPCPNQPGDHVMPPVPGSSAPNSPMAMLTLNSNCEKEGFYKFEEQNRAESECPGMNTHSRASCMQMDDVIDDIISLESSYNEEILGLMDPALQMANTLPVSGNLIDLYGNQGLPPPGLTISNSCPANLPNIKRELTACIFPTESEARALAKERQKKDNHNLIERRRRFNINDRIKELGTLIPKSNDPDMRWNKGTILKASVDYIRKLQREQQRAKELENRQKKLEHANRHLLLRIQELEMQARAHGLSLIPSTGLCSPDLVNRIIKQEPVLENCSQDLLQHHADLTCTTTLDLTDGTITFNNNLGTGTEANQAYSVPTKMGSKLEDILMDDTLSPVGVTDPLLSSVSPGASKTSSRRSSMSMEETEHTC
TEAD-YAP block: TEAD-YAP interaction inhibition | HEK-TIYL cells, TEAD-Gal4/YAP UAS-luciferase luminescence | inhibition, % at 9.12 µM | 640,000 compounds, 1.4% hits; in the data active means inhibition above about 32%
GPR151 confirm: human GPR151 activation, confirmation screen. activation, % at 11.2 µM. shares compounds with GPR151 ag. 6,700 tested, under 10 active. GPR151 PathHunter beta-arrestin cells, luminescence, 90 min; % of EA-reagent control over plate median;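 active means mean percent activation across replicates above the confirmation screen cutoff of 4.91%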
GPR119 ag: GPR119 activation, counter-screen for GPR151 activators; shares compounds with GPR151 ag; GPR119 PathHunter beta-arrestin cells, luminescence, 90 min; 0 = compound-well median, 100 = enzyme-acceptor control; activation, % at 11.2 µM; 6,700 compounds, 0.3% hits; AID 1508611;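 active means mean percent activation in the counterscreen above 29.09%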;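 further: counterscreen on off-target GPR119 to flag nonselective hits from the GPR151 activator screen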
Each line names hits and unclear results; the compound was inactive in the other large screens (follow-up assays come after a bar, where shown); ! = a repeat was not active. Hits are enriched below; roughly 3.4% of the tested compounds scored in any of these assays.

Cc1ccc(N2CC(NC(=O)Nc3nccs3)CC2=O)cc1 (centres undefined)	none
COc1ccc(OC)c(Cc2nnc(CCC(=O)NCc3nc4ccccc4s3)o2)c1	GPR151 ag 6.3 | GPR151 confirm inactive | GPR119 ag inactive
Cc1cccc(N2CCN(C(=O)c3cnn4c(C)c(Cc5ccccc5Cl)c(C)nc34)CC2)c1C	none
COc1cccc(N2C(=O)CC(SC(N)=Nc3ccccc3)C2=O)c1 (centres undefined)	GPR151 ag 10.0 | GPR151 confirm inactive | GPR119 ag inactive
COc1cc(/C=C2\SC(N3CCCC3)=NC2=O)ccc1O	none
COc1ccc(C[C@@H]2NC(=O)[C@H]3CN(C(=O)c4ccc(-c5ccccc5)cc4)CCN3C2=O)cc1	none
COc1ccc(CNC(=O)CCc2c(C)nc3c(c(C)nn3C(C)(C)C)c2C)cc1	GPR151 ag 7.2 | GPR151 confirm inactive | GPR119 ag inactive
CSc1ccc(C2C3=C(CC(C)(C)CC3=O)Nc3ccc4ncccc4c32)cc1 (centres undefined)	none
CCCCNC(=O)c1cnn2c(C)c(Cc3ccc(F)cc3)c(C)nc12	GPR151 ag 8.3 | GPR151 confirm inactive | GPR119 ag inactive
COC(=O)c1ccc(/C=N/NS(=O)(=O)c2cc(C)ccc2C)cc1	GPR151 ag 5.9 | GPR151 confirm inactive | GPR119 ag inactive
Cn1c(SCC(=O)N2CCc3ccccc32)nnc1-c1cc(Br)ccc1O	none
C/C(CC(=O)Nc1ccc(F)cc1)=N\NC(=O)c1cccc(O)c1	none
CC1(C)Cc2c(sc(NC(=O)c3ccccc3F)c2C(N)=O)C(C)(C)N1	GPR151 ag 6.3 | GPR151 confirm inactive | GPR119 ag inactive
Cc1cc(NCc2nc3ccccc3[nH]2)nc(-c2ccc(C(=O)NC3CC3)cc2)n1	GPR151 ag 5.1 | GPR151 confirm inactive | GPR119 ag inactive
Cn1cnnc1SCn1nnc2ccccc2c1=O	none
CC(C)OC(=O)c1cccc(C(=O)Oc2ccc(Br)cc2)n1	GPR151 ag 6.7 | GPR151 confirm inactive | GPR119 ag inactive
Cc1ccc(-n2nc3c(c2NC(=O)c2cccc(F)c2)CS(=O)C3)c(C)c1 (centres undefined)	GPR151 ag 5.9 | GPR151 confirm inactive | GPR119 ag inactive
COc1ccc(-c2nc3ccccc3c(=O)n2NC(=O)c2cccs2)cc1OC	none
COC(=O)c1ccccc1NC(=O)C(C)N(c1ccc(Cl)cc1)S(C)(=O)=O (centres undefined)	GPR151 ag 6.8 | GPR151 confirm inactive | GPR119 ag inactive
CCCOC(=O)c1ccc(Br)c([N+](=O)[O-])c1	none
N#C/C(=C\c1ccc(-c2ccccc2C(=O)O)o1)C(=O)Nc1ccccc1	GPR151 ag 8.2 | GPR151 confirm inactive | GPR119 ag inactive
Cn1c(O)c(C2=NC(=S)NC2=O)c2cc(Br)ccc21	none
O=C(NCc1cccc(C(F)(F)F)c1)C1CCN(c2ccc(NC3CCN(Cc4ccccc4)CC3)nn2)CC1	GPR151 ag 5.6, TEAD-YAP block 38 | GPR151 confirm inactive | GPR119 ag inactive
Cc1sc(NC(=O)CN(Cc2ccc(F)cc2)C(=O)C2CCCCC2)c(C(N)=O)c1C	none
Cc1nnc2ccc(SCC(=O)NCc3cnn(Cc4ccccc4)c3)nn12	none
CCc1ccc(N(C(=O)c2csnn2)C(C(=O)NC(C)(C)CC)c2ccncc2)cc1 (centres undefined)	GPR151 ag 21.9 | GPR151 confirm inactive | GPR119 ag inactive
CCN1CCN(CCCOc2ccccc2F)CC1	none
COc1cccc(CN2CCOCC2)c1	none
O=C(Nn1c(=S)[nH]c2ccccc2c1=O)c1ccc(Br)cc1	none
O=C(N/N=C/c1cc([N+](=O)[O-])ccc1Cl)c1cccnc1	none
COc1ccc(NC(=O)c2cc(C)nc3ccccc23)cc1S(=O)(=O)N1CCCCC1	GPR151 ag 8.4 | GPR151 confirm inactive | GPR119 ag inactive
COc1ccc(Cl)cc1C(=O)Nc1c2c(nn1-c1ccc(C)cc1C)CS(=O)(=O)C2	GPR151 ag 5.3 | GPR151 confirm inactive | GPR119 ag inactive
COc1cccc(CN2CCN(Cc3cc(Cl)c(O)c(OC)c3)CC2CCO)c1 (centres undefined)	GPR151 ag 6.3 | GPR151 confirm inactive | GPR119 ag inactive
COC(=O)c1cn(NC(=O)/C=C/c2ccc(Br)cc2)c(=O)c2ccccc12	GPR151 ag 7.8 | GPR151 confirm inactive | GPR119 ag inactive
Cc1ccc(S(=O)(=O)Oc2ccc(/C=C3/SC(N4CCOCC4)=NC3=O)cc2)cc1	none
CC1COC2=C(N3CCN(C)CC3)C(F)=CC3C(=O)C(C(=O)O)=CN1C23 (centres undefined)	none
COc1ccc([N+](=O)[O-])cc1NC(=O)COC(=O)CC(c1ccccc1)c1ccccc1	GPR151 ag 5.2 | GPR151 confirm inactive | GPR119 ag inactive
CCOc1ccccc1NC(=O)N1CCCC1C(=O)NC(C)C (centres undefined)	none
O=C(COc1ccccc1)Nc1ccc(N2CCC(NCCN3CCNC3=O)CC2)cc1	none
CCc1cccc(C)c1NC(=O)Cn1cnc2c(cnn2-c2ccc(OC)cc2)c1=O	GPR151 ag 6.9 | GPR151 confirm inactive | GPR119 ag inactive
Cc1nc2c(-c3ccccc3)c(C)nn2c(C)c1CCC(=O)Nc1ccccn1	GPR151 ag 5.0 | GPR151 confirm inactive | GPR119 ag inactive
COc1ccc(S(=O)(=O)N(CC(=O)N2CCOCC2)Cc2ccccc2)cc1C	none
Cc1cccc(Nc2nc(-c3ccc(O)c(O)c3)cs2)c1	none
CCOC(=O)c1ccccc1Nc1nc2ccccc2n2c(C)nnc12	none
Cc1ccc(N2C(=O)CC(NCCc3ccc(Cl)cc3)C2=O)cc1 (centres undefined)	GPR151 ag 6.4 | GPR151 confirm inactive | GPR119 ag inactive
O=C(CNC(=S)N(Cc1cccs1)C1CCCCC1)NC1CCCC1	GPR151 ag 6.2 | GPR151 confirm inactive | GPR119 ag inactive
CC1CCN(CC(=O)N2CCC(c3ccnc4nc(C(F)(F)F)nn34)CC2)CC1	none
CCC(C)(C)c1ccc(OCCOCCn2cc([N+](=O)[O-])nc2C)c(C(C)(C)CC)c1	GPR151 ag 5.6 | GPR151 confirm inactive | GPR119 ag inactive
CCOC(=O)Cc1c(C)n2nc(C)cc2[nH]c1=O	none
O=C1CCC(C(=O)NCc2nnc3n2CCN(Cc2ccccc2C(F)(F)F)CC3)N1 (centres undefined)	GPR151 ag 9.8 | GPR151 confirm inactive | GPR119 ag inactive
CC(C)(C)CN1CCNC(=O)C1CC(=O)NC1CCCCCCC1 (centres undefined)	GPR151 ag 11.3 | GPR151 confirm inactive | GPR119 ag inactive
CCCOc1ccc(/C(O)=C2\C(=O)C(=O)N(c3nc(C)c(C(=O)OC)s3)C2c2ccc(OC)c(OC)c2)c(C)c1 (centres undefined)	none
